Reference: ChEMBL document CHEMBL4513216, “Probing the Open Global Health Chemical Diversity Library for Multistage-Active Starting Points for Next-Generation Antimalarials” (ACS Infect Dis, 2020)
In all, about 69,000 compounds went through this assay and about 8,600 (12%) showed an effect of 50% or more. For the sample, strong results were picked, then their nearest neighbours and some compounds at random.

Test system: Plasmodium berghei
Assay: Screen against P. berghei liver stage (PbLuc), transformed with Luciferase, at 10uM
Format: functional, HepG2
Conditions: tested at 10 uM

Q: With `N#CCCN(CC1CCCO1)C(=O)c1ccc(C#N)cc1` (stereo not given) as the molecule, how does the INHIBITION read?
A: The INHIBITION was -5.31%.

Q: For `O=C(c1ccc[nH]1)N1CCc2nnc(Cn3cccn3)n2CC1`, which INHIBITION is on record?
A: The INHIBITION was 43.4%.

Q: With `CC(=O)N1CCOC(c2nc(N(C)C)ncc2-c2cccc(F)c2)C1` (stereo not given) as the molecule, how does the INHIBITION read?
A: The INHIBITION was 9.93%.

Q: With `Nc1nc(N)c2c(n1)OC1(CCN(C(=O)CC3CCCCN3)CC1)C2` (stereo not given) as the molecule, how does the INHIBITION read?
A: Its INHIBITION is 26.95%.

Q: With `Clc1ccc(CN(CCN2CCOCC2)Cc2cccnc2)cc1Cl` as the molecule, how does the INHIBITION read?
A: Its INHIBITION is 8.12%.

Q: For `O=C(Nc1cccnc1)[C@H]1C[C@H]2CN(S(=O)(=O)C3CC3)C[C@@H]1O2`, which INHIBITION is on record?
A: The INHIBITION was 48.6%.

Q: How did the INHIBITION turn out when `O=C(c1ccnc(-n2cnnc2)c1)N1CCCC2(CCOC2)C1` (stereo not given) was run?
A: The INHIBITION was 39.4%.

Q: `CC(C)(C)OC(=O)N1CC(=O)N(CCc2ccccc2)CC(O)C1` (stereo not given) was tested. Which INHIBITION did it give?
A: Its INHIBITION is 9.36%.

Q: How did the INHIBITION turn out when `Cc1ccc(C(=O)N2CCc3c(COCC4CC4)cncc3C2)o1` was run?
A: The INHIBITION was 88.2%.

Q: How did the INHIBITION turn out when `Fc1cnc(N2CCCn3c(nnc3Cn3ccnc3)C2)nc1` was run?
A: Its INHIBITION is -68%.

Q: For `O=C(N1CCCC1)N1Cc2nccn2CC(CN2CCCC2)C1` (stereo not given), which INHIBITION is on record?
A: The INHIBITION was 42.6%.

Q: With `Cc1cc(C(=O)NCCC(C)C)ccc1NS(C)(=O)=O` as the molecule, how does the INHIBITION read?
A: Its INHIBITION is 65.6%.

Q: `N#CCCN(CC1CC1)Cn1cc(Cl)cn1` was tested. Which INHIBITION did it give?
A: The INHIBITION was 13.3%.

Q: `COCCn1cc(NC(=O)NC(C)Cc2c(F)cccc2F)cn1` (stereo not given) was tested. Which INHIBITION did it give?
A: The INHIBITION was 15.3%.

Q: With `CC(C)(C)c1n[nH]c(C2CN(C(=O)C3=COCCC3)CCO2)n1` (stereo not given) as the molecule, how does the INHIBITION read?
A: Its INHIBITION is 40.2%.

Q: Which INHIBITION does the source give for `c1cnnc(N2CCCC2CNc2cnc3ccccc3n2)c1` (stereo not given) here?
A: The INHIBITION was 7.08%.

Q: `Cc1ccc(OCCCNC(=O)Cc2nc3ncccn3n2)cc1` was tested. Which INHIBITION did it give?
A: Its INHIBITION is 27.7%.

Q: Which INHIBITION does the source give for `O=C(NCCCC(=O)N1Cc2ccccc2C1)NCc1nccs1` here?
A: The INHIBITION was 39.7%.

Q: For `CCOCc1ccccc1NC(=O)NCC(c1cnn(C)c1)N(C)C` (stereo not given), which INHIBITION is on record?
A: The INHIBITION was 2.91%.

Q: How did the INHIBITION turn out when `Cn1cc(S(=O)(=O)N2CCN(S(=O)(=O)c3ccc(Br)s3)CC2)cn1` was run?
A: The INHIBITION was 43.2%.

Q: `COCCN1CC[C@@H]2OC(COCC(=O)N3CCCC3)CC[C@@H]21` (stereo not given in full) was tested. Which INHIBITION did it give?
A: The INHIBITION was -36%.

Q: Which INHIBITION does the source give for `Cc1nc(CNC(=O)N(CCCO)C2CCc3ccccc32)oc1C` (stereo not given) here?
A: Its INHIBITION is 21.6%.

Q: For `Cc1nnc(NC(=O)NCc2ccc(N3CCNC(=O)C3)cc2)s1`, which INHIBITION is on record?
A: Its INHIBITION is 14.7%.

Q: For `O=C(c1cccnc1)N1CCCC(Cc2nccs2)C1` (stereo not given), which INHIBITION is on record?
A: The INHIBITION was -9.27%.

Q: `COc1ccc(OC)c(CNC2CCCN(c3cccnn3)C2)c1` (stereo not given) was tested. Which INHIBITION did it give?
A: Its INHIBITION is 30.5%.

Q: Which INHIBITION does the source give for `CCN(C)CC1CCN(C(=O)Nc2ccc(C)cc2)C1` (stereo not given) here?
A: The INHIBITION was -45.4%.

Q: `CN(C)S(=O)(=O)c1ccc(-c2nc(C#N)c(NC3CCCCC3)o2)o1` was tested. Which INHIBITION did it give?
A: The INHIBITION was 19.8%.

Q: How did the INHIBITION turn out when `Cn1ccnc1CN1CCC2(CC1)CC(N1CCCC1)c1ccccc12` (stereo not given) was run?
A: The INHIBITION was 24.6%.

Q: For `COCC(=O)NCc1cc(=O)n2c(n1)CN(Cc1ccoc1)CCC2`, which INHIBITION is on record?
A: Its INHIBITION is 36.9%.

Q: How did the INHIBITION turn out when `Cn1cc(C[C@H]2[C@@H](O)CCN2C(=O)c2ccc[nH]2)cn1` was run?
A: The INHIBITION was 4.27%.

Q: Which INHIBITION does the source give for `CC(C)c1cc(N2CCC(NS(C)(=O)=O)CC2)n2nccc2n1` here?
A: Its INHIBITION is 61.2%.

Q: `Cn1cccc(NC(=O)NCCc2cccc(O)c2)c1=O` was tested. Which INHIBITION did it give?
A: The INHIBITION was 57.3%.

Q: How did the INHIBITION turn out when `CCc1cnc(C)nc1N1CCN(C(N)=O)CC1` was run?
A: Its INHIBITION is 46.1%.

Q: Which INHIBITION does the source give for `CCn1cc(CNc2ccc(N(C)CCOC)cn2)cn1` here?
A: The INHIBITION was 57.2%.

Q: For `CCN(CC)S(=O)(=O)c1ccc2c(c1)N(Cc1cccnc1)C(=O)CS2`, which INHIBITION is on record?
A: Its INHIBITION is -3.5%.

Q: For `CN(C)c1ncc(CNC(=O)Nc2ccc(C(F)(F)F)cc2)n1C`, which INHIBITION is on record?
A: The INHIBITION was 78.6%.

Q: Which INHIBITION does the source give for `O=C(CNc1cccc(S(=O)(=O)C(F)F)c1)NCc1ccco1` here?
A: The INHIBITION was 51.7%.

Q: How did the INHIBITION turn out when `Cn1ccc(C(=O)NC2CCC23CCN(Cc2ccc(F)cc2)CC3)c1` (stereo not given) was run?
A: Its INHIBITION is -9.02%.

Q: `COc1ccc(COCC(O)CNC(=O)Cc2ccc(C)cc2)cc1` (stereo not given) was tested. Which INHIBITION did it give?
A: The INHIBITION was 11.2%.

Q: `CCN1CC(O)CN(C(=O)c2cccc(C(F)(F)F)c2)CC1=O` (stereo not given) was tested. Which INHIBITION did it give?
A: The INHIBITION was 5.58%.

Q: Which INHIBITION does the source give for `COCCN1C[C@@H]2CC[C@H]1CN(Cc1nc3ccccc3n1C)C2` here?
A: Its INHIBITION is -35%.

Q: How did the INHIBITION turn out when `Cc1noc(C)c1CN1CC[C@H]2OCC[C@@H](C(=O)NCC3CC3)[C@H]2C1` was run?
A: Its INHIBITION is 54.7%.

Q: How did the INHIBITION turn out when `CCc1[nH]ncc1C(=O)N1CCCC(n2cc(C)cn2)C1` (stereo not given) was run?
A: Its INHIBITION is -12.2%.

Q: How did the INHIBITION turn out when `CC(NC(=O)NCc1ccccc1F)(C(=O)O)c1ccco1` (stereo not given) was run?
A: The INHIBITION was 25.1%.

Q: Which INHIBITION does the source give for `CC(C)c1nn(C)c(Cl)c1CNCC(O)c1cccc(F)c1` (stereo not given) here?
A: Its INHIBITION is 42%.

Q: For `O=C([C@H]1COC[C@H]2CN(C3CCOCC3)C[C@H]21)N1CCC(F)CC1`, which INHIBITION is on record?
A: Its INHIBITION is -20.4%.

Q: Which INHIBITION does the source give for `CCS(=O)(=O)N1CCCC2(COCCN(c3nnc(C)o3)C2)C1` (stereo not given) here?
A: Its INHIBITION is 29.8%.

Q: With `C[C@@H]1CN(C2CCN(Cc3cnc(-c4cccs4)nc3)CC2)C[C@H](C)O1` as the molecule, how does the INHIBITION read?
A: The INHIBITION was 63.7%.

Q: `COC1COC2(CCN(CC3CC3)CC2)C1` (stereo not given) was tested. Which INHIBITION did it give?
A: Its INHIBITION is 15.8%.

Q: Which INHIBITION does the source give for `O=C(N1CCC(Oc2ccncc2)C1)C1(c2ccc(F)cc2)CC1` (stereo not given) here?
A: The INHIBITION was 52%.

Q: For `CC(C)c1nn(C)c(Cl)c1CNCc1ccc2c(c1)OCCO2`, which INHIBITION is on record?
A: The INHIBITION was 1.5%.

Q: For `COCCN(C)C[C@@H]1CN(C(=O)c2cccc(C(F)(F)F)c2)C[C@@H]1CO`, which INHIBITION is on record?
A: Its INHIBITION is 23.5%.

Q: `CC(C)C(=O)N1CCC[C@]2(C(=O)N(C)C)CN(c3ccccn3)C[C@@H]2C1` was tested. Which INHIBITION did it give?
A: Its INHIBITION is -28%.

Q: With `CN1CCc2c(C#N)c(NCc3ccccc3)n3cnnc3c2C1` as the molecule, how does the INHIBITION read?
A: Its INHIBITION is 24.2%.

Q: With `O=C(Nc1ccccc1)C1=NOC2(CCCN(C(=O)C3CCCC3)C2)C1` (stereo not given) as the molecule, how does the INHIBITION read?
A: Its INHIBITION is -31%.

Q: With `COC(=O)c1ccc(C(=O)NCc2nn(C)c3c2COCC3)cc1` as the molecule, how does the INHIBITION read?
A: Its INHIBITION is 6%.

Q: With `O=C(NCC(=O)N1CCCC(c2ccccc2)CC1)c1ccoc1` (stereo not given) as the molecule, how does the INHIBITION read?
A: The INHIBITION was 23.4%.

Q: `CCN(C(=O)C(C)C)C(c1cccnc1)c1ccc2c(c1)CCO2` (stereo not given) was tested. Which INHIBITION did it give?
A: Its INHIBITION is 3.87%.

Q: Which INHIBITION does the source give for `COc1ccc(-n2cc3[nH]c(=O)n(C(C)C)n3c2=O)cc1` here?
A: The INHIBITION was -12.5%.

Q: `CCC1CN(CC(=O)NCCN(CC)CC)c2ccccc2S1` (stereo not given) was tested. Which INHIBITION did it give?
A: The INHIBITION was 19.4%.

Q: Which INHIBITION does the source give for `O=C(NCCn1ccc(-c2ccccn2)n1)C1CC1` here?
A: Its INHIBITION is -30%.

Q: `Cc1cccc(NC2CCN(C(=O)Nc3cccc4[nH]ccc34)CC2)n1` was tested. Which INHIBITION did it give?
A: The INHIBITION was 76.1%.

Q: With `CN1CCCCC12CCN(C(=O)c1cccn1C)CC2` as the molecule, how does the INHIBITION read?
A: Its INHIBITION is 50.7%.

Q: Which INHIBITION does the source give for `CCC(CC)c1cc(CNC(=O)N2CCCC(c3ncc[nH]3)C2)on1` (stereo not given) here?
A: The INHIBITION was -1.79%.

Q: Which INHIBITION does the source give for `COc1cccc(C2SCC(=O)Nc3n[nH]cc32)c1OC(C)C` (stereo not given) here?
A: The INHIBITION was 40%.

Q: With `O=C(N1CCCC1)N1CCc2onc(COc3cccnc3)c2C1` as the molecule, how does the INHIBITION read?
A: The INHIBITION was 20.6%.

Q: How did the INHIBITION turn out when `Cn1ccc(C(=O)NCc2ccc(N3CCCCCC3)nc2)cc1=O` was run?
A: Its INHIBITION is 17.4%.

Q: With `OC(CN1CCCCCCC1)c1ccc(OC(F)(F)F)cc1` (stereo not given) as the molecule, how does the INHIBITION read?
A: The INHIBITION was 19.2%.

Q: For `CCc1ccc(CN2CCN(CCOC)[C@@H]3CS(=O)(=O)C[C@@H]32)cc1`, which INHIBITION is on record?
A: The INHIBITION was 39.4%.

Q: With `CN(C)CCOCc1ncn2c1CN(c1ncc(F)cn1)CCC2` as the molecule, how does the INHIBITION read?
A: Its INHIBITION is 23.3%.
